Bioassay records as filed in PubChem.
Hits are enriched below; roughly 2.9% of the tested compounds scored in any of these assays.
NadD block: inhibitors of Staphylococcus aureus NadD; purified NadD enzyme, colorimetric absorbance read-out; inhibition, % at 20 µM; actives 0.78% (n = 360,000); in the data active = inhibition above about 26%
B2AR ag: agonists of human beta-2 adrenergic receptor inducing internalization | Am2.2-beta2AR cells, FAP receptor internalization, flow cytometry | actives 0.43% (n = 340,000) | response, % (test concentration not listed) | P07550;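 active = response above a set limit, near 3 SD of response in nonfluorescent compounds, cut at about 42% in these data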
GRK2 inh: inhibitors of human GRK2 displacing RNA aptamer. AID 488847. bead flow cytometry, FAM-aptamer displacement from GRK2. P25098. inhibition of aptamer binding, % at 10 µM. actives 0.59% (n = 330,000);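 active = inhibition of aptamer binding above 40%, roughly 3 SD of noise, on plates passing a quality check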;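 also: median bead fluorescence of bound FAM aptamer so fluorescent compounds give negative values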
Granule exo inh: lytic granule exocytosis inhibition; inhibition, % at 10 µM; actives 0.66% (n = 360,000); AID 651702; TALL-104 LAMP-1 surface exposure, flow cytometry; cells stimulated with thapsigargin and PMA;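 active = inhibition above about 55%, limit read from the data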
PP1 inh: PP1-alpha (human) inhibition in PP5 counter-screen. purified PP1alpha, OMFP fluorescence. AID 2235. P62136. inhibition, % at 6.7 µM. actives 0.9% (n = 320,000);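 active = inhibition above the mean inhibition of all tested compounds plus 3 SD, computed separately for each screening campaign, cut at about 15% in these data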
Target sequence (P62136 whole entry, looked up): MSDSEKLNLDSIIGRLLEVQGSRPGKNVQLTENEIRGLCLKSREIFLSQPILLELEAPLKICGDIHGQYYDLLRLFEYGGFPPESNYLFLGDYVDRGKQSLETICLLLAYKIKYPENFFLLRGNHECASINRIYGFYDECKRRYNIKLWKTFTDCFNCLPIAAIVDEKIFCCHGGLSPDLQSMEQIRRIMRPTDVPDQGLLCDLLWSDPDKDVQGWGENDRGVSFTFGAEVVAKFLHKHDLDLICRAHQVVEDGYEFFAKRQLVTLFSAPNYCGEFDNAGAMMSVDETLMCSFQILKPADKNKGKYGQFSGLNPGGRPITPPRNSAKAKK
Active calls of the source: *; nt = no result given; ! = not confirmed by another sample.

SMILES	NadD block	B2AR ag	GRK2 inh	Granule exo inh	PP1 inh
CCN(CC)S(=O)(=O)c1cccc(C(=O)N/N=C/c2cccc(O)c2O)c1	0	17	5	-13	16*
N#Cc1ccc(N=c2ssnc2Cl)cc1	20	4	0	99*!	-3
O=C1C=CC(O)(c2cc(=O)c3c(O)cc(O)cc3o2)C=C1	2	45*	0	-9	4
CN(C)CCCN(C(=O)c1ccc(S(=O)(=O)N2CCCCCC2)cc1)c1nc2c(F)cc(F)cc2s1	0	21	0	9	-1
Cc1ccc(S(=O)(=O)c2nc(/C=C/c3ccccc3)oc2N2CCC(C(N)=O)CC2)cc1	-7	nt	nt	-2	nt
O=S(=O)(/C=C/c1ccccc1)NCc1ccccc1Cl	-3	67*	0	-3	-3
COc1ccc(-c2cc(C)no2)cc1S(=O)(=O)N(C)Cc1ccco1	-3	-10	0	0	-1
CCn1c(SCC(=O)Nc2oc(-c3ccccc3)c(-c3ccccc3)c2C#N)nnc1-c1cc(OC)cc(OC)c1	51*	13	1	2	14
O=C1c2ccccc2C(=O)N1N(c1ccccc1)c1ccccc1	-11	5	nt	-1	nt
C=CCC(Nc1ccccc1)C12C=CC(O1)C(C(=O)OC)=C2C(=O)OC (configuration not stated)	-2	17	0	90*	-1
COCCSc1nnc(NC(=O)CS(=O)(=O)c2ccc(C)cc2)s1	3	-4	0	-8	0
COc1cc(C2Nc3cccc4cccc(c34)N2)cc(OC)c1OC(C)=O	43*	13	0	7	7
Cc1ccc(C)c(-c2cc(C(=O)Nc3sc(C)c(C)c3C(N)=O)c3ccccc3n2)c1	35*	9	2	-2	0
O=C(NCc1ccc2c3c(cccc13)C(=O)N2)c1cccs1	-3	-3	nt	14	nt
COc1cccc2c1[C@@H]1CN(CCCCn3c(=O)[nH]c4c(sc5ncc(-c6ccccc6)nc54)c3=O)C[C@@H]1CO2	20	31	0	21	17*
O=C(NC1CCCCC1)C(c1ccncc1)N(Cc1ccccc1)C(=O)c1ccc(-c2ccccc2)[nH]1 (configuration not stated)	8	-3	4	3	16*
CSCc1c(C(=O)NCCc2ccccn2)oc2ccccc12	-4	-1	0	-4	2
Oc1cccc(-c2sc3ccccc3c2-c2ccc(OCCN3CCCCC3)cc2)c1	8	nt	nt	59*	nt
CCn1cc(C(=O)O)c(=O)c2cc(F)c(N/N=C/c3ccccc3[N+](=O)[O-])cc21	21	6	0	72*	2
CCCOc1ccc(NC(=O)C2CC(=O)N/C(=N/N=C(\C)CCc3ccc4c(c3)OCO4)S2)cc1 (configuration not stated)	5	-8	0	-2	0
O=C1c2ccccc2C(O)(c2ccccc2)N1c1ccc([N+](=O)[O-])cc1Cl (configuration not stated)	1	4	nt	0	nt
O=C(COc1ccc(Cl)cc1Cl)NN1C(=O)/C(=C\c2ccc(Cl)cc2)SC1=S	33*	6	0	-1	-1
CCCc1ccc(C2=Nn3c(nnc3C(C)C)SC2)cc1	-4	66*	0	17	2
CCCC(=O)N1CCN(c2ccc(NC(=O)c3sc4ccccc4c3Cl)cc2)CC1	4	5	1	-4	16*
CCOc1ccc2[nH]c(=O)c(CN(CCc3ccccc3)C(=O)c3cnccn3)cc2c1	3	-4	0	0	-3
SMILES	NadD block	B2AR ag	GRK2 inh	Granule exo inh	PP1 inh
Cc1cc(C)cc(C(=O)NC(=S)Nc2ccc(-c3cc4ccccc4oc3=O)cc2)c1	13	-3	0	-2	2
CCOc1ccccc1C1C2C(=O)N(c3ccccc3)C(=O)C2ON1c1ccccc1 (configuration not stated)	-3	2	94*	-1	1
Cc1cc2oc(=O)cc(Cn3ncc(Cl)c(Cl)c3=O)c2cc1Cl	27*	9	2	8	-2
O=c1[nH]n2c(=O)c3c([nH]c2c1N=Nc1cccc(Cl)c1)CCC3	21	4	12	-5	17*
NC(Cc1ccc(C(F)(F)F)cc1)c1csc(Nc2cc(Oc3ccccc3)ncn2)n1 (configuration not stated)	11	nt	nt	19	nt
CCN(c1ccc(NC(=O)CN2C(=O)NC3(CCOc4ccccc43)C2=O)cc1)C(C)C (configuration not stated)	-4	-6	0	2	2
